The source of these data is the supplement of paper PMC12350171.

Each structure is given as a SMILES string. Counter-ions that a name gives are not always drawn. A number with no mark means an inactive call.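 Rule for the calls: active = normalised median growth AUC below 0.1 of DMSO control; inactive = AUC 0.1 or higher.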
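Note: active when median AUC fell below 0.1.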

The test system of one test is P. vulgatus RND KO. Description: growth AUC normalised to DMSO control (median) (fraction of control); higher = less growth inhibition, active = hit call of the paper. The settings on record: 20 µM. Put shortly:
(§1)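 Area under the growth curve, calculated by the trapezoidal rule up to entry into stationary phase, was normalised to vehicle wells on the same plate. Strains had been passaged twice overnight without oxygen and then grown in mGAM in 96-well plates from OD578 0.01, each with an approved-drug library compound at 20 μM in 1% DMSO. OD578 was read hourly over 24 h in an anaerobic incubator, and the median of three biological replicates is given.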
Turning to `COc1cccc(CCc2ccccc2OCC(CN(C)C)OC(=O)CCC(=O)O)c1` (centres undefined) [Sarpogrelate hydrochloride], the “growth AUC normalised to DMSO control” value is 1.03.
With `CC(=O)N[C@H]1[C@H]([C@H](O)[C@H](O)CO)OC(C(=O)O)=C[C@@H]1NC(=N)N` [Zanamivir], the “growth AUC normalised to DMSO control” value was 1.06.
Same read-out and setting: under `CN1CCN(C2Cc3ccccc3Sc3ccc(Cl)cc32)CC1` (centres undefined) [Octoclothepin maleate salt] stands 1.05.
Consider `Cc1ccc2c(Cl)cc(Cl)c(O)c2n1` [Chlorquinaldol], for which the “growth AUC normalised to DMSO control” value was 0.0174 (active).
Still for that read-out and setting: under `NS(=O)(=O)c1cc2c(cc1Cl)NC(Cc1ccccc1)NS2(=O)=O` (centres undefined) [Benzylhydrochlorothiazide] stands 1.08.
On the same count and under the same terms, under `N[C@@H](C(=O)N[C@@H]1C(=O)N2C(C(=O)O)=C(Cl)CC[C@H]12)c1ccccc1` [Loracarbef] stands 0.00871 (active).
As for `CC(=O)OC[C@H]1O[C@@H](n2ncc(=O)[nH]c2=O)[C@H](OC(C)=O)[C@@H]1OC(C)=O` [Azaribine], the “growth AUC normalised to DMSO control” value is 0.972.
Still for that read-out and setting: under `NCCc1c[nH]cn1` [Histamine dihydrochloride] stands 0.991.
On the same count and under the same terms, under `OC(CNCC(O)C1CCc2cc(F)ccc2O1)C1CCc2cc(F)ccc2O1` (centres undefined) [Nebivolol hydrochloride] stands 0.957.

For another test, the system named is P. vulgatus WT. Described as above. The settings on record: 20 µM. Put shortly:
as §1
With `O=C1c2cccc3c2[C@H](CCC3)CN1[C@@H]1CN2CCC1CC2` [Palonosetron hydrochloride], the “growth AUC normalised to DMSO control” value was 1.
The same measure, in the same setting: under `N[C@@H](CSCCCO)C(=O)O` [Fudosteine] stands 0.987.
Take `NC[C@H]1O[C@H](O[C@H]2[C@H](O)[C@@H](O[C@H]3O[C@H](CO)[C@@H](O)[C@H](N)[C@H]3O)[C@H](N)C[C@@H]2N)[C@H](N)[C@@H](O)[C@@H]1O` [Kanamycin B]: the “growth AUC normalised to DMSO control” value is 1.14.
Turning to `CC1=C(C)C(=O)C(C(CCCCCC(=O)O)c2ccccc2)=C(C)C1=O` (centres undefined) [Seratrodast], the “growth AUC normalised to DMSO control” value is 0.967.
As for `Cc1cccc(C)c1OCC(=O)N[C@@H](Cc1ccccc1)[C@@H](O)C[C@H](Cc1ccccc1)NC(=O)[C@H](C(C)C)N1CCCNC1=O` [Lopinavir], the “growth AUC normalised to DMSO control” value was 1.07.
The same measure, in the same setting: under `CC(C)=CCOc1ccc(/C=C/C(=O)c2ccc(OCC=C(C)C)cc2OCC(=O)O)cc1` [Sofalcone] stands 0.993.
Consider `CCCCS(=O)(=O)N[C@@H](Cc1ccc(OCCCCC2CCNCC2)cc1)C(=O)O` [Tirofiban hydrochloride], for which the “growth AUC normalised to DMSO control” value is 0.99.
On the same count and under the same terms, under `Brc1c(NC2=NCCN2)ccc2nccnc12` [Brimonidine L-tartrate] stands 1.02; under `CC(=O)Nc1c(I)c(NC(C)=O)c(I)c(C(=O)O)c1I` [Diatrizoic acid dihydrate], 0.995.
Same read-out and setting: under `CCOC(=O)OC(C)OC1=C(C(=O)Nc2ccccn2)N(C)S(=O)(=O)c2ccccc21` (centres undefined) [Ampiroxicam] stands 0.988; under `N[C@@H](CCC(=O)N[C@@H](CS)C(=O)NCC(=O)O)C(=O)O` [Glutathione], 1.
Same read-out and setting: under `CC(C)CN(C[C@@H](O)[C@H](Cc1ccccc1)NC(=O)O[C@H]1CCOC1)S(=O)(=O)c1ccc(N)cc1` [Amprenavir] stands 1.06; under `COc1ccc2c(c1)c(CC(=O)OC/C=C(\C)CC/C=C(\C)CCC=C(C)C)c(C)n2C(=O)c1ccc(Cl)cc1` [Indometacin farnesil], 0.988.
With `C=C1[C@H](CO)[C@@H](O)C[C@@H]1n1cnc2c(=O)[nH]c(N)nc21` [Entecavir], the “growth AUC normalised to DMSO control” value was 0.996.
Still for that read-out and setting: under `CCCN1CCCC[C@H]1C(=O)Nc1c(C)cccc1C` [Ropivacaine hydrochloride] stands 1.03; under `CCNC(=O)CCC/C=C\C[C@@H]1[C@@H](/C=C/[C@@H](O)CCc2ccccc2)[C@H](O)C[C@@H]1O` [Bimatoprost], 1.04.
Same read-out and setting: under `C[C@@H](CN1CC(=O)NC(=O)C1)N1CC(=O)NC(=O)C1` [Dexrazoxane hydrochloride] stands 0.988; under `CN(C/C=C/C#CC(C)(C)C)Cc1cccc2ccccc12` [Terbinafine], 0.998; under `C[C@H]1[C@@H](O)O[C@@H]2O[C@@]3(C)CC[C@H]4[C@H](C)CC[C@@H]1[C@@]24OO3` [Artenimol], 1.04.
On to `O=c1[nH]cnc2c1ncn2[C@@H]1O[C@H](CO)[C@@H](O)[C@H]1O` [Inosine], for which the “growth AUC normalised to DMSO control” value was 1.04.
The same measure, in the same setting: under `CC1(C)S[C@@H]2[C@H](NC(=O)[C@H](N)c3ccccc3)C(=O)N2[C@H]1C(=O)OC1OC(=O)c2ccccc21` (some centres undefined) [Talampicillin hydrochloride] stands 0.00787 (active); under `CC(C(=O)O)c1ccc(N2CC=CC2)c(Cl)c1` (centres undefined) [Pirprofen], 1.06.
Still for that read-out and setting: under `Cn1cc([S+](C)[O-])c(=O)c2ccc(F)cc21` (centres undefined) [Flosequinan] stands 1.03; under `CCN(CC)CCOCCOC(=O)C(CC)(CC)c1ccccc1` [Oxeladin citrate], 0.98; under `Cc1ccc2c([nH]c(=O)c3c(=O)cc(C(=O)OCCC(C)C)oc32)c1C` [Repirinast], 0.943.
Same read-out and setting: under `Nc1c2ccccc2nc2ccccc12` [Aminacrine] stands 1.02.
Consider `O=C(O)C1CSCN1` (centres undefined) [Timonacic], for which the “growth AUC normalised to DMSO control” value was 0.999.
Take `Nc1ccc(S(=O)(=O)Nc2ccc(Cl)nn2)cc1` [Sulfachloropyridazine]: the “growth AUC normalised to DMSO control” value is 1.02.
On the same count and under the same terms, under `N#Cc1ccc(Oc2ccc3c(c2)COB3O)cc1` [Crisaborole] stands 1.02.
Same read-out and setting: under `N=c1ccn2c(n1)O[C@H]1[C@H](O)[C@@H](CO)O[C@H]12` [Ancitabine hydrochloride] stands 0.978; under `Oc1cc(O)c2c(c1)O[C@H](c1ccc(O)c(O)c1)[C@@H](O)C2` [Cianidanol], 1.01; under `COc1cccc(CCc2ccccc2OCC(CN(C)C)OC(=O)CCC(=O)O)c1` (centres undefined) [Sarpogrelate hydrochloride], 1.05.
On the same count and under the same terms, under `CC(=O)N[C@H]1[C@H]([C@H](O)[C@H](O)CO)OC(C(=O)O)=C[C@@H]1NC(=N)N` [Zanamivir] stands 1.1.
As to `CN1CCN(C2Cc3ccccc3Sc3ccc(Cl)cc32)CC1` (centres undefined) [Octoclothepin maleate salt], the “growth AUC normalised to DMSO control” value was 1.05.
Turning to `Cc1ccc2c(Cl)cc(Cl)c(O)c2n1` [Chlorquinaldol], the “growth AUC normalised to DMSO control” value was 0.014 (active).
For the compound `NS(=O)(=O)c1cc2c(cc1Cl)NC(Cc1ccccc1)NS2(=O)=O` (centres undefined) [Benzylhydrochlorothiazide], the “growth AUC normalised to DMSO control” value was 1.1.
The same measure, in the same setting: under `N[C@@H](C(=O)N[C@@H]1C(=O)N2C(C(=O)O)=C(Cl)CC[C@H]12)c1ccccc1` [Loracarbef] stands 0.00996 (active); under `CC(=O)OC[C@H]1O[C@@H](n2ncc(=O)[nH]c2=O)[C@H](OC(C)=O)[C@@H]1OC(C)=O` [Azaribine], 0.956; under `NCCc1c[nH]cn1` [Histamine dihydrochloride], 0.979.
On the same count and under the same terms, under `OC(CNCC(O)C1CCc2cc(F)ccc2O1)C1CCc2cc(F)ccc2O1` (centres undefined) [Nebivolol hydrochloride] stands 1.01.
